Activity calls are given as the source filed them. Unless noted, the rule behind the calls is not given here.
Assays:
[1] = system: Wnt5a (protein binding on small-molecule microarray); assay: Wnt5a binders on small-molecule microarray, primary screen, biophysical, 635/667 nm fluorescence (AID 1142); details: 635 nm fluorescence, higher = more signal;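 note: fluorescence read at 667 nm with signal to noise per printed feature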
[2] = cell viability in Huh7 cells, primary screen, cytotoxicity control for HCV replication inhibitor project, CellTiter-Glo luminescence, basal, 48 h (AID 1143); details: Huh7 HCV replicon, higher = more signal, called active from +8 up or from −8 down;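 note: Huh7 hepatoma cells carrying a hepatitis C replication reporter with no stimulus; test concentration not given here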
[3] = P. aeruginosa biofilm formation inhibitors, primary screen, PAO1 strain, BacTiter-Glo luminescence, LB-PBS (AID 1144); details: 12 h, higher = more signal
[4] = CREB reporter modulators without forskolin, primary screen, cell-based, PC12, CRE-LacZ reporter, unstimulated (AID 1145); details: no forskolin, luminescence, 4.5 h, higher = more signal, called active from +8 up or from −8 down
[5] = CREB reporter modulators under forskolin, primary screen, cell-based, PC12, CRE-LacZ reporter, forskolin-stimulated (AID 1146); details: luminescence, 4.5 h, higher = more signal, called active from +8 up or from −8 down;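 note: PC12 cells with 6xCRE LacZ reporter stimulated by forskolin 10 µM; beta-galactosidase reporter signal reflecting CREB driven transcription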
[6] = target: Streptavidin (Streptomyces avidinii) (UniProt P22629); assay: streptavidin binders on small-molecule microarray, primary screen, artefact control for SMM compound annotation, biophysical, 635/667 nm fluorescence (AID 1147); details: streptavidin binding, higher = more signal;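 note: signal reflects streptavidin binding to arrayed compounds as a control protein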
Streptavidin (Streptomyces avidinii), sequence (P22629 whole entry, looked up): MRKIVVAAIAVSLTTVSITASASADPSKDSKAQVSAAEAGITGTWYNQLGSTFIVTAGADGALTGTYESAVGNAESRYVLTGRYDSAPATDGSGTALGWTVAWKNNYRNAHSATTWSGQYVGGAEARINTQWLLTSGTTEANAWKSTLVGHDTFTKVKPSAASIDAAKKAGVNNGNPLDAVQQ

[7] = small-molecule binders of probe aInhba, primary screen, biochemical, small-molecule microarray, 635/667 nm fluorescence (AID 1148); details: higher = more signal;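 note: score merges 667nm spot fluorescence with signal-to-noise for antibody binding to printed compounds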
Torsin-1A (Homo sapiens) [8] = target: Torsin-1A (Homo sapiens) (UniProt O14656); assay: torsin A binders from cell lysate, primary screen, small-molecule microarray, wild-type, 635/667 nm (AID 1149); details: COS7 hTOR1A-WT lysate, 635 nm fluorescence, higher = more signal
Torsin-1A (Homo sapiens), sequence (O14656 whole entry, looked up): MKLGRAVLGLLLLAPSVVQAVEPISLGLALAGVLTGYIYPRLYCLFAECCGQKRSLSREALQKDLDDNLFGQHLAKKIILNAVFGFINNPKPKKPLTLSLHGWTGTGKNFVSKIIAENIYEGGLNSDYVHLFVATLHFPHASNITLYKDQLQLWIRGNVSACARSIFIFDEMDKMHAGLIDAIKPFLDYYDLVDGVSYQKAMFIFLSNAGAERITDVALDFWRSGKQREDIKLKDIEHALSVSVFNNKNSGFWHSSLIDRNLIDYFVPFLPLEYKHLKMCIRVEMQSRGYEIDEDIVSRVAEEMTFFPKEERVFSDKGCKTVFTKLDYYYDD

Torsin-1A (Homo sapiens) [9] = target: Torsin-1A (Homo sapiens) (UniProt O14656); assay: small-molecule binders of mutant TOR1A in lysate, primary screen, cell lysate, small-molecule microarray, COS7 lysate, 635/667 nm fluorescence (AID 1150); details: COS7 hTOR1A mutant lysate, 635 nm fluorescence, higher = more signal;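 note: score pools 667 nm emission and signal to noise measuring lysate protein binding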
[10] = system: Sonic hedgehog protein (Shh); assay: small-molecule binders of Shh protein, primary screen, biochemical, small-molecule microarray, 635/667 nm fluorescence (AID 1151); details: small-molecule microarray binding, 635 nm fluorescence; higher = more signal;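 note: Shh protein binding to compounds spotted on small-molecule microarray slides; score combines spot fluorescence intensity with signal-to-noise across triplicate slides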
[11] = E. coli DRC41 culture turbidity changes, primary screen, E. coli filamentation inducer project, strain DRC41, OD650, 48 h (AID 1152);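 note: E. coli MC1000 strain DRC41 lacking acrAB efflux pump and sulA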; details: E. coli DRC41 (acrAB sulA), higher = more signal, called active from +8 up or from −8 down
[12] = small-molecule binders of probe aLefty1, primary screen, biochemical, small-molecule microarray, 635/667 nm fluorescence (AID 1153); details: higher = more signal;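 note: score merges spot fluorescence with signal-to-noise ratio from the scanned slide images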
[13] = PSAC antagonists in infected red cells, primary screen, cell-based, P. falciparum Indochina, OD700, 1 h (AID 1154); details: P. falciparum Indochina infected RBC osmotic lysis, higher = more signal, called active from +8 up or from −8 down
[14] = PSAC antagonists in infected red cells, primary screen, cell-based, P. falciparum Indochina, OD700, 2 h (AID 1155);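 note: lysis reports solute entry through the parasite surface anion channel PSAC; channel blockers reduce lysis of infected cells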; details: P. falciparum Indochina infected erythrocytes, osmotic lysis OD700; higher = more signal, called active from +8 up or from −8 down
[15] = osmotic lysis modulators in infected erythrocytes, primary screen, PSAC antagonist project, cell-based, P. falciparum Indochina, OD700, 3 h (AID 1156); details: higher = more signal, called active from +8 up or from −8 down
[16] = PSAC antagonists in infected red cells, primary screen, cell-based, P. falciparum Indochina, OD700, 18 h (AID 1157); details: P. falciparum Indochina infected erythrocytes, osmotic lysis OD700, 18 h; higher = more signal, called active from +8 up or from −8 down
[17] = modulators of S6 phosphorylation in cells, primary screen, cell-based, A549, cytoblot, luminescence, serum-stimulated (AID 1158); details: A549 phospho-S6 cytoblot, 5 h, higher = more signal;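 note: serum-stimulated A549 lung adenocarcinoma cells; signal is phosphorylated S6 detected by cytoblot immunostaining with HRP secondary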
[18] = target: NADPH oxidase 2 (Homo sapiens) (UniProt P04839); assay: NOX2-dependent H2O2 signal modulators, primary screen, NOX inhibitor project, cell-based, HEK293-NOX2, PMA-stimulated, Amplex Red fluorescence (AID 1159); details: 45 min, higher = more signal, called active from +8 up or from −8 down; note: test concentration not given here
NADPH oxidase 2 (Homo sapiens), sequence (P04839 whole entry, looked up): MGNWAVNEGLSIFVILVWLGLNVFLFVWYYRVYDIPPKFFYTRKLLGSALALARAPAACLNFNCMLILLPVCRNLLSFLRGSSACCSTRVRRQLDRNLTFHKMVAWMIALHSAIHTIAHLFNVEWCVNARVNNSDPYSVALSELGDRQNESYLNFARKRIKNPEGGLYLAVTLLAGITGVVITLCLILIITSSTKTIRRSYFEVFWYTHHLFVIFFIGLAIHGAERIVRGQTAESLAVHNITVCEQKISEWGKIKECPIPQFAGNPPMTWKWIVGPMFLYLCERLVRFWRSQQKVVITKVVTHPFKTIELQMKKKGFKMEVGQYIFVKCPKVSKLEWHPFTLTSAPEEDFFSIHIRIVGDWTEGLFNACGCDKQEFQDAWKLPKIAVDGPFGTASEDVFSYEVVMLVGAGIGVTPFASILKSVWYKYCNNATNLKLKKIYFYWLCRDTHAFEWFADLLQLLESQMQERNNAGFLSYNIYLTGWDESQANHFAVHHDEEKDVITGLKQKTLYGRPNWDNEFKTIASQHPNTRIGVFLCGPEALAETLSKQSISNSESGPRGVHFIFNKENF

[19] = target: NADPH oxidase 4 (Homo sapiens) (UniProt Q9NPH5); assay: NOX4-dependent H2O2 signal modulators, primary screen, NOX inhibitor project, cell-based, HEK293-NOX4, tetracycline-induced, Amplex Red fluorescence (AID 1160); details: 45 min, higher = more signal, called active from +8 up or from −8 down
NADPH oxidase 4 (Homo sapiens), sequence (Q9NPH5 whole entry, looked up): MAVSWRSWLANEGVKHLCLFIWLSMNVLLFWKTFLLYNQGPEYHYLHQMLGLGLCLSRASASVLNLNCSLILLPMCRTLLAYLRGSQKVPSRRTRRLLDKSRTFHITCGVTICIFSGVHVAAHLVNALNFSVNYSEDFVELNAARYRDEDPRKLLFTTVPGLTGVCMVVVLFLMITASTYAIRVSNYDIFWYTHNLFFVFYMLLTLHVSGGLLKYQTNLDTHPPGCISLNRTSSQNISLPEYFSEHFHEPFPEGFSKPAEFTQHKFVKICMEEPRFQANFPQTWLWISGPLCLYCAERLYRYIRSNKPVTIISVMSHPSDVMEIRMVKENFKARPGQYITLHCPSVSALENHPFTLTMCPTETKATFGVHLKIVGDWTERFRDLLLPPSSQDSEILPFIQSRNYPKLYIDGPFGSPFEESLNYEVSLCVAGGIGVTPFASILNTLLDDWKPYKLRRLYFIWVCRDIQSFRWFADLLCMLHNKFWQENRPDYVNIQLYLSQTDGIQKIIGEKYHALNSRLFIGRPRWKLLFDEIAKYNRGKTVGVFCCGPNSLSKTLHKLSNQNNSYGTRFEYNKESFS

[20] = target: NADPH oxidase 5 (Homo sapiens) (UniProt Q96PH1); assay: NOX5-dependent H2O2 signal modulators, primary screen, NOX inhibitor project, cell-based, HEK293-NOX5, Amplex Red fluorescence (AID 1161); details: HEK293-NOX5, ionomycin, 45 min, higher = more signal
NADPH oxidase 5 (Homo sapiens), sequence (Q96PH1 whole entry, looked up): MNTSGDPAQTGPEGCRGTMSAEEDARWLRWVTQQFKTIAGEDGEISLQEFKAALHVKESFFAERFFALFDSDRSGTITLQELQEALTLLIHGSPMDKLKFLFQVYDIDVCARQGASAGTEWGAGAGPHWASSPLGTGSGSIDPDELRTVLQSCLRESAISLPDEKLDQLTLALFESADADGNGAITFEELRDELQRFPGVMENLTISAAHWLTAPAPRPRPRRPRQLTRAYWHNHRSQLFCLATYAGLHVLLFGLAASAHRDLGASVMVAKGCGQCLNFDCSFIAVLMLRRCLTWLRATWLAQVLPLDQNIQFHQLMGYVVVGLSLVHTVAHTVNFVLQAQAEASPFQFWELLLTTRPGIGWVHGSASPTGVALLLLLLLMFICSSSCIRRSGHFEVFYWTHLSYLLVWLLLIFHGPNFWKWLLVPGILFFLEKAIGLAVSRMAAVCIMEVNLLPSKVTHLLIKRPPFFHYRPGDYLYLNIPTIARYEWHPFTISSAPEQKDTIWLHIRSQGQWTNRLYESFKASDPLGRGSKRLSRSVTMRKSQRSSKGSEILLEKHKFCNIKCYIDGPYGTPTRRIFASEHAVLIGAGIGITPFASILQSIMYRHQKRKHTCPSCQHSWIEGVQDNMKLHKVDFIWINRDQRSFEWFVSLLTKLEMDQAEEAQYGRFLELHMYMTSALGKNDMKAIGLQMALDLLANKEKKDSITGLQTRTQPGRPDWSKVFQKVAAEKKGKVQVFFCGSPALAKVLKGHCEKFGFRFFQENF

CN(C)C(=O)[C@@]1(CCC(=O)OC(C)(C)C)N=C(c2ccc(OCCCO)cc2)O[C@H]1c1ccccc1N=[N+]=[N-]
composite z-score [1]: 1.46 | z-score [2]: -1.84 (inactive) | z-score [3]: -0.0215 (inactive) | z-score [4]: 1.31 (inactive) | z-score [5]: -1.33 (inactive) | composite z-score [6]: 1.6 | composite z-score [7]: 0.277 | composite z-score (Torsin-1A (Homo sapiens) [8]): 1.76 | composite z-score (Torsin-1A (Homo sapiens) [9]): 2.25 | composite z-score [10]: 0.18 | z-score [11]: 0.0366 (inactive) | composite z-score [12]: 0.646 | z-score [13]: 32.9 (active) | z-score [14]: 32.2 (active) | z-score [15]: 1.78 (inactive) | z-score [16]: 3.02 (inactive) | z-score [17]: -0.192 | z-score [18]: -3.57 (inactive) | z-score [19]: 0.0136 (inactive) | z-score [20]: -1.97

COC(=O)[C@@]1(Cc2ccccc2)[C@H]2c3cc(C(=O)N4CCCC4)n(CCO)c3C[C@H]2CN1C(=O)c1ccccc1
composite z-score [1]: 1.42 | z-score [2]: -1.08 (inactive) | z-score [3]: 0.0984 (inactive) | z-score [4]: -0.189 (inactive) | z-score [5]: 0.0581 (inactive) | composite z-score [6]: 1.97 | composite z-score [7]: 1.4 | composite z-score (Torsin-1A (Homo sapiens) [8]): 3.21 | composite z-score (Torsin-1A (Homo sapiens) [9]): 3.41 | composite z-score [10]: -1.01 | z-score [11]: -0.258 (inactive) | composite z-score [12]: 1.89 | z-score [13]: 0.0574 (inactive) | z-score [14]: -0.644 (inactive) | z-score [15]: -0.513 (inactive) | z-score [16]: -1.61 (inactive) | z-score [17]: 1.33 | z-score [18]: 0.661 (inactive) | z-score [19]: -0.517 (inactive) | z-score [20]: -2.49

COC(=O)[C@@]1(Cc2ccc(F)cc2)[C@H]2c3cc(C(=O)N(C)C)n(CCSCCO)c3C[C@H]2CN1C(=O)c1ccccc1
composite z-score [1]: -0.0292 | z-score [2]: -0.259 (inactive) | z-score [3]: -0.482 (inactive) | z-score [4]: -0.565 (inactive) | z-score [5]: 0.222 (inactive) | composite z-score [6]: 0.352 | composite z-score [7]: -0.0001 | composite z-score (Torsin-1A (Homo sapiens) [8]): 0.0627 | composite z-score (Torsin-1A (Homo sapiens) [9]): 0.387 | composite z-score [10]: -0.509 | z-score [11]: -0.683 (inactive) | composite z-score [12]: -0.0901 | z-score [13]: 0.621 (inactive) | z-score [14]: -0.383 (inactive) | z-score [15]: -0.662 (inactive) | z-score [16]: 0.397 (inactive) | z-score [17]: -0.426 | z-score [18]: 0.746 (inactive) | z-score [19]: -0.303 (inactive) | z-score [20]: -0.572

C[C@H]1NC(=O)C([C@@H](C)OCc2ccccc2)NC(=O)[C@@]23C(=O)N[C@@H](Cc4ccccc4)C2[C@H](C)[C@@]2(C)O[C@H]2C3/C=C/CC/C=C/CNC1=O (stereo not given in full)
composite z-score [1]: -0.108 | z-score [2]: -1.24 (inactive) | z-score [3]: 1.27 (inactive) | z-score [4]: 4.21 (inactive) | z-score [5]: -1.16 (inactive) | composite z-score [6]: -0.0311 | composite z-score [7]: -0.122 | composite z-score (Torsin-1A (Homo sapiens) [8]): -0.0252 | composite z-score (Torsin-1A (Homo sapiens) [9]): 0.212 | composite z-score [10]: 0.778 | z-score [11]: 1.85 (inactive) | composite z-score [12]: -0.0094 | z-score [13]: 1.79 (inactive) | z-score [14]: 0.76 (inactive) | z-score [15]: 0.89 (inactive) | z-score [16]: 0.107 (inactive) | z-score [17]: 0.888 | z-score [18]: 1.24 (inactive) | z-score [19]: -0.179 (inactive) | z-score [20]: 0.815

CN(C)C(=O)[C@]1(Cc2ccccc2N=[N+]=[N-])N=C(c2ccc(OCCCO)cc2)O[C@@H]1c1ccccc1CN=[N+]=[N-]
composite z-score [1]: 0.556 | z-score [2]: -4.87 (inactive) | z-score [3]: -1.57 (inactive) | z-score [4]: 1.57 (inactive) | z-score [5]: 0.367 (inactive) | composite z-score [6]: 1.27 | composite z-score [7]: 0.282 | composite z-score (Torsin-1A (Homo sapiens) [8]): 0.683 | composite z-score (Torsin-1A (Homo sapiens) [9]): 0.84 | composite z-score [10]: 0.307 | z-score [11]: 0.367 (inactive) | composite z-score [12]: 0.81 | z-score [13]: 29.4 (active) | z-score [14]: 20 (active) | z-score [15]: 3.02 (inactive) | z-score [16]: 2.16 (inactive) | z-score [17]: 0.915 | z-score [18]: -2.57 (inactive) | z-score [19]: -0.305 (inactive) | z-score [20]: -1.93

C[N+](C)(C)CCCC[C@@H]1NC(=O)[C@@H]2C[C@H](C(=O)NCCCCCNC(=O)CS)[C@H](c3cccc(OCCO)c3)N2C1=O
composite z-score [1]: 0.623 | z-score [2]: -0.192 (inactive) | z-score [3]: 0.152 (inactive) | z-score [4]: 0.688 (inactive) | z-score [5]: 0.478 (inactive) | composite z-score [6]: 0.0879 | composite z-score [7]: 0.0636 | composite z-score (Torsin-1A (Homo sapiens) [8]): 0.628 | composite z-score (Torsin-1A (Homo sapiens) [9]): 0.186 | composite z-score [10]: 1.38 | z-score [11]: 0.724 (inactive) | composite z-score [12]: -0.0061 | z-score [13]: 3.64 (inactive) | z-score [14]: 0.813 (inactive) | z-score [15]: -1.78 (inactive) | z-score [16]: 0.718 (inactive) | z-score [17]: 0.596 | z-score [18]: 1.54 (inactive) | z-score [19]: 0.433 (inactive) | z-score [20]: 0.711

N#Cc1ccc(NN2C(C(O)c3ccco3)C=CC3C(=O)N(c4ccccc4)C(=O)C32)cc1 (stereo not given)
composite z-score [1]: 0.0896 | z-score [2]: 1.34 (inactive) | z-score [3]: -0.768 (inactive) | z-score [4]: -0.136 (inactive) | z-score [5]: 0.2 (inactive) | composite z-score [6]: 0.252 | composite z-score [7]: 0.0183 | composite z-score (Torsin-1A (Homo sapiens) [8]): 0.135 | composite z-score (Torsin-1A (Homo sapiens) [9]): -0.236 | composite z-score [10]: -0.0404 | z-score [11]: -4.51 (inactive) | composite z-score [12]: 0.135 | z-score [13]: 7.71 (inactive) | z-score [14]: 1.67 (inactive) | z-score [15]: 1.12 (inactive) | z-score [16]: 0.826 (inactive) | z-score [17]: -0.555 | z-score [18]: -0.911 (inactive) | z-score [19]: -4.51 (inactive) | z-score [20]: -2.69

COCCOC(=O)N1C(=O)[C@@]2(c3cc(C#CCCO)ccc31)[C@H](C(=O)NC[C@H](O)c1ccccc1)[C@H]1C(=O)O[C@H](c3ccccc3)[C@H](c3ccccc3)N1[C@@H]2c1ccccc1OCCO
composite z-score [1]: 0.524 | z-score [2]: -1.34 (inactive) | z-score [3]: 1.59 (inactive) | z-score [4]: -0.0607 (inactive) | z-score [5]: 0.172 (inactive) | composite z-score [6]: 0.562 | composite z-score [7]: 0.413 | composite z-score (Torsin-1A (Homo sapiens) [8]): 1.19 | composite z-score (Torsin-1A (Homo sapiens) [9]): 0.597 | composite z-score [10]: 1.35 | z-score [11]: -0.0118 (inactive) | composite z-score [12]: 0.213 | z-score [13]: 2.52 (inactive) | z-score [14]: 0.963 (inactive) | z-score [15]: -0.654 (inactive) | z-score [16]: 0.705 (inactive) | z-score [17]: -0.18 | z-score [18]: 1.54 (inactive) | z-score [19]: 0.992 (inactive) | z-score [20]: 1.17

CC(C)CCC[C@@H](C)[C@H]1CC[C@@]2(C)C3=C(CC[C@]12C)[C@@]1(C)CC[C@H](OC(=O)c2ccc(N)cc2)C(C)(C)C1CC3 (stereo not given in full)
composite z-score [1]: 0.279 | z-score [2]: -0.793 (inactive) | z-score [3]: -0.593 (inactive) | z-score [4]: 1.39 (inactive) | z-score [5]: -0.391 (inactive) | composite z-score [6]: 0.143 | composite z-score [7]: -0.208 | composite z-score (Torsin-1A (Homo sapiens) [8]): 0.315 | composite z-score (Torsin-1A (Homo sapiens) [9]): 0.273 | composite z-score [10]: 0.49 | z-score [11]: 3.27 (inactive) | composite z-score [12]: -0.278 | z-score [13]: -1.05 (inactive) | z-score [14]: -1.26 (inactive) | z-score [15]: -0.492 (inactive) | z-score [16]: -2.86 (inactive) | z-score [17]: 1.93 | z-score [18]: -0.759 (inactive) | z-score [19]: 0.253 (inactive) | z-score [20]: 0.807

— PubChem BioAssay
